Data reported in the supplement of paper PMC9262897, “Low-cost anti-mycobacterial drug discovery using engineered E. coli” (Nature Communications, 2022).
Counter-ions that a name gives are not always drawn. ± gives the standard deviation of the averaged measurements.

Assays:
Test in all cases: growth (OD600 after 10 h); higher = more growth (less inhibition)
[1] = system: E. coli TESEC Alr+ wild-type control; conditions: compound 0.1 mM; raw OD600 reference: median of DMSO wells 0.241, cell-free background 0.041
Experimental: (§1)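 TESEC Mtb Alr E. coli, or the Alr+ wild-type control, in 384-well plates with Prestwick library compounds at 0.1 mM and 1% DMSO, across arabinose induction levels of 1E3 to 1E7 nM. Growth is read as OD600 after 10 h at 37 °C in triplicate biological replicates.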

E. coli TESEC Mtb Alr [2] = conditions: compound 0.1 mM
Experimental: as §1

E. coli TESEC Mtb Asd = conditions: compound 0.1 mM
Experimental: (§2)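 TESEC E. coli strains in which the native enzyme is deleted and replaced by arabinose-inducible Mtb Asd, DapB, CysH or TrpD, each grown in its selective medium. Strains were screened against the Prestwick library at 0.1 mM and 1% DMSO in 384-well format at low and high arabinose induction. Growth is read as OD600 after 10 h in triplicate.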

[3] = system: E. coli TESEC Alr+ wild-type control; conditions: compound 0.1 mM; raw OD600 reference: median of DMSO wells 0.49, cell-free background 0.052
Experimental: (§3)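 TESEC Mtb Alr E. coli (ΔaraC ΔtolC ΔentC Δalr ΔdadX, arabinose-inducible Mtb Alr) or the Alr+ wild-type control strain, grown in defined M9-fructose medium without D-alanine in 96-well plates with Prestwick library compounds at 0.1 mM and 1% DMSO. Low Alr induction is 0.1 µM arabinose and high induction is 10 mM arabinose.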

E. coli TESEC Mtb Alr [4] = conditions: compound 0.1 mM; remark: listed apart in the source
Experimental: as §3

E. coli TESEC Mtb DapB = conditions: compound 0.1 mM
Experimental: as §2

[5] = arabinose 1000 nM, raw OD600 reference: median of DMSO wells 0.294, cell-free background 0.041
[6] = arabinose 10000 nM, raw OD600 reference: median of DMSO wells 0.264, cell-free background 0.041
[7] = arabinose 100000 nM, raw OD600 reference: median of DMSO wells 0.201, cell-free background 0.041
[8] = arabinose 1000000 nM, raw OD600 reference: median of DMSO wells 0.193, cell-free background 0.041
[9] = arabinose 10000000 nM, raw OD600 reference: median of DMSO wells 0.146, cell-free background 0.041
[10] = arabinose induction (level): High, raw OD600 reference: median of DMSO wells 0.331, cell-free background 0.041
[11] = arabinose induction (level): Low, raw OD600 reference: median of DMSO wells 0.417, cell-free background 0.041
[12] = arabinose 100 nM, raw OD600 reference: median of DMSO wells 0.413, cell-free background 0.052
[13] = arabinose 10000000 nM, raw OD600 reference: median of DMSO wells […], cell-free background 0.052

SMILES	growth [1]	growth (E. coli TESEC Mtb Alr [2]; [5])	growth (E. coli TESEC Mtb Alr [2]; [6])	growth (E. coli TESEC Mtb Alr [2]; [7])	growth (E. coli TESEC Mtb Alr [2]; [8])	growth (E. coli TESEC Mtb Alr [2]; [9])	growth (E. coli TESEC Mtb Asd; [10])	growth (E. coli TESEC Mtb Asd; [11])	growth [3]	growth (E. coli TESEC Mtb Alr [4]; [12])	growth (E. coli TESEC Mtb Alr [4]; [13])	growth (E. coli TESEC Mtb DapB; arabinose induction (level): High, raw OD600 reference: median of DMSO wells […], cell-free background 0.041)	growth (E. coli TESEC Mtb DapB; arabinose induction (level): Low, raw OD600 reference: median of DMSO wells 0.227, cell-free background 0.041)
CC[C@@H](C(N)=O)N1CCCC1=O [Levetiracetam]	0.247 ± 0.0084	0.304 ± 0.018	0.264 ± 0.0095	0.205 ± 0.0055	0.183 ± 0.0062	0.168 ± 0.0049	0.256 ± 0.074	0.313 ± 0.057	0.453 ± 0.03	0.409 ± 0.0085	0.364 ± 0.028		
CC(=O)[C@H]1CC[C@H]2[C@@H]3CC[C@H]4C[C@H](O)CC[C@]4(C)[C@H]3C(=O)C[C@]12C [Alfaxalone]	0.1302 ± 0.0013	0.162 ± 0.0069	0.21 ± 0.0045	0.108 ± 0.0044	0.101 ± 0.0035	0.0965 ± 0.0034	0.161 ± 0.045	0.275 ± 0.038		0.3696 ± 0.00096	0.192 ± 0.015		
C[C@]12CC[C@H](O)C[C@H]1CC[C@@H]1[C@@H]2CC[C@]2(C)[C@@H](C3=CC(=O)OC3)CC[C@]12O [Digitoxigenin]	0.147 ± 0.0028	0.197 ± 0.0049	0.251 ± 0.0094	0.117 ± 0.0044	0.0923 ± 0.0033	0.126 ± 0.0021	0.154 ± 0.0042	0.289 ± 0.096		0.41 ± 0.0093	0.227 ± 0.01		
CC(N)C(O)c1ccccc1 (stereo not given) [Phenylpropanolamine hydrochloride]	0.26 ± 0.0031	0.298 ± 0.0047	0.254 ± 0.0066	0.229 ± 0.045	0.19 ± 0.011	0.148 ± 0.0054	0.399 ± 0.022	0.433 ± 0.067		0.404 ± 0.016	0.345 ± 0.015	0.189 ± 0.009	0.226 ± 0.025
CCC(=O)O[C@@](Cc1ccccc1)(c1ccccc1)[C@@H](C)CN(C)C [Levopropoxyphene napsylate]	0.178 ± 0.0045	0.249 ± 0.005	0.283 ± 0.012	0.176 ± 0.014	0.1558 ± 0.001	0.15 ± 0.0048	0.169 ± 0.019	0.388 ± 0.047		0.4145 ± 0.0027	0.323 ± 0.013		
CC[C@@]1([C@@H]2O[C@@H]([C@H]3O[C@@](O)(CO)[C@H](C)C[C@@H]3C)C[C@@H]2C)CC[C@H]([C@]2(C)CC[C@]3(C[C@H](O)[C@@H](C)[C@@H]([C@@H](C)[C@@H](OC)[C@H](C)C(=O)O)O3)O2)O1 [Monensin sodium salt]	0.218 ± 0.0078	0.279 ± 0.017	0.264 ± 0.0038	0.207 ± 0.028	0.159 ± 0.0076	0.138 ± 0.0041	0.295 ± 0.028	0.408 ± 0.016		0.384 ± 0.007	0.149 ± 0.013		
C[C@@H]1CN([C@H]2CC[C@](C#N)(c3ccc(F)cc3)CC2)CC[C@]1(C(=O)O)c1ccccc1 [Levocabastine hydrochloride]	0.215 ± 0.0053	0.274 ± 0.0041	0.271 ± 0.017	0.171 ± 0.011	0.154 ± 0.0044	0.154 ± 0.0047	0.212 ± 0.033	0.384 ± 0.03	0.49 ± 0.026	0.404 ± 0.017	0.321 ± 0.022		
C[N+](C)(C)CCCCCCCCCC[N+](C)(C)C [Decamethonium bromide]	0.246 ± 0.0085	0.286 ± 0.015	0.2525 ± 0.0016	0.214 ± 0.022	0.208 ± 0.003	0.13 ± 0.0017	0.369 ± 0.032	0.444 ± 0.043		0.39 ± 0.017	0.376 ± 0.022		
CN(C)C(=O)Oc1cc(OC(=O)N(C)C)cc(C(O)CNC(C)(C)C)c1 (stereo not given) [Bambuterol hydrochloride]	0.22 ± 0.0079	0.266 ± 0.04	0.273 ± 0.0062	0.232 ± 0.02	0.193 ± 0.006	0.141 ± 0.0068	0.328 ± 0.026	0.39 ± 0.047		0.405 ± 0.011	0.342 ± 0.015		
C=CCN1CC[C@]23c4c5ccc(O)c4O[C@H]2C(=O)CC[C@@]3(O)[C@H]1C5 [Naloxone hydrochloride]	0.244 ± 0.012	0.266 ± 0.026	0.27 ± 0.016	0.192 ± 0.021	0.178 ± 0.0076	0.137 ± 0.0051	0.295 ± 0.066	0.498 ± 0.028		0.419 ± 0.0087	0.317 ± 0.026		
NC(=O)OCCCc1ccccc1 [Phenprobamate]	0.219 ± 0.0026	0.274 ± 0.0083	0.258 ± 0.011	0.183 ± 0.018	0.192 ± 0.012	0.138 ± 0.0065	0.31 ± 0.11	0.323 ± 0.063	0.562 ± 0.087	0.421 ± 0.011	0.352 ± 0.02		
C1CCc2nnnn2CC1 [Pentylenetetrazole]	0.255 ± 0.011	0.282 ± 0.018	0.275 ± 0.0089	0.233 ± 0.021	0.187 ± 0.0053	0.141 ± 0.007	0.402 ± 0.0048	0.431 ± 0.017		0.408 ± 0.011	0.367 ± 0.022		
c1ccc2c(c1)OCC(C1=NCCN1)O2 (stereo not given) [Idazoxan hydrochloride]	0.23 ± 0.013	0.281 ± 0.02	0.27 ± 0.0069	0.188 ± 0.0024	0.192 ± 0.0045	0.141 ± 0.0099	0.373 ± 0.039	0.379 ± 0.019		0.401 ± 0.014	0.315 ± 0.0098		
CC(=O)O[C@H]1C[C@H](O[C@H]2[C@@H](O)C[C@H](O[C@H]3[C@@H](O)C[C@H](O[C@H]4CC[C@@]5(C)[C@H](CC[C@@H]6[C@@H]5C[C@@H](O)[C@]5(C)[C@@H](C7=CC(=O)OC7)CC[C@]65O)C4)O[C@@H]3C)O[C@@H]2C)O[C@H](C)[C@H]1O[C@@H]1O[C@H](CO)[C@@H](O)[C@H](O)[C@H]1O [Lanatoside C]	0.198 ± 0.0032						0.339 ± 0.04	0.417 ± 0.057		0.4014 ± 0.0037	0.354 ± 0.0094		
